Screening data (PubChem BioAssay)
Pf Dd2 inh: blocks in vitro growth of P. falciparum Dd2; Potency, µM (series often up to 28.9 µM), hits mostly inhibitors; 120,000 tested, 4.3% active; P. falciparum Dd2 growth, SYBR Green, 72 h; active = well fitted inhibition curve with a large enough effect; note: nearly all actives have a fitted effect of over 65% in size
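Infected erythrocytes (Dd2, 0.3% parasitemia, 2.5% hematocrit final) are added to compound in RPMI-1640/Albumax II medium, grown 72 h at 37C in low oxygen, then lysed with saponin/Triton-X containing SYBR Green and read by fluorescence.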
Each line names hits and unclear results; the compound was inactive in the other large screens. This is one part of a sample in which hits are shown more often than they occur.

CN(C)c1cc(N2CCCC(NC(=O)Cc3ccccc3F)C2)ncn1 (configuration not stated)	none
COc1ccc(-c2nc(CN3CCN(CCO)CC3)c(C)o2)c2ccccc12	Pf Dd2 inh 11µM
Cc1ccc(-n2ncc(C(=O)N3CCCCC3)c2C2CCN(C(=O)OC(C)(C)C)CC2)cc1C	none
O=C(N[C@@H]1CN(Cc2ccccc2)C[C@H]1CO)c1ncccn1	none
CC(=O)c1ccc(NC(=O)Cn2c(=O)n(-c3ccc(F)cc3)c(=O)c3c2cc(C)n3C)cc1	none
CCn1cc(-c2ccc(C)cc2)cc1C(=O)NCC1CCCO1 (configuration not stated)	none
CCn1cc(S(=O)(=O)N2CCC(Cc3ncc(C)n3Cc3ccc(F)cc3)CC2)cn1	none
COc1ccccc1NC(=O)c1cc2c(n1C)CCN(Cc1ccc(F)cc1)C2	none
O=C(Cc1ccsc1)NCCC1CCN(C(=O)Nc2ccc(F)cc2F)CC1	none
CC1CCc2c(cc(-c3ccccc3)n2-c2ccc(C(=O)NC(C)C)cc2)C1 (configuration not stated)	none
COCCO[C@H]1C(=O)N(C2CCN(C(=O)c3ccc(OC)cc3)CC2)[C@H]1c1ccncc1	none
CC1(C(=O)NCCCN2CCCC2=O)CCCCC(=O)N1 (configuration not stated)	none
COc1ccc(CC(=O)N2CCC3(CC2)CN(C(=O)c2ccc(Cl)cc2)CCO3)cc1	none
O=C(NCCc1cnn(-c2ccccc2)c1)C1NCCc2[nH]cnc21 (configuration not stated)	none
O=C(O)C1CCc2nnc(C3CCN([S+](=O)([O-])C4CCCC4)CC3)n21 (configuration not stated)	none
O=C(c1ccccc1)c1ccc2nc(N3CCN(c4ccc(F)cc4)CC3)c3nncn3c2c1	Pf Dd2 inh 11.2µM
C[C@]1(CO)[C@H]2Cc3sc(NC(=O)c4cccs4)nc3[C@@H](CC(=O)NCc3cccnc3)[C@]2(C)CC[C@H]1O	none
C[C@@H]1CN(C(=O)c2cccc(-c3ncc[nH]3)c2)CC[C@@]1(O)C1CCOCC1	none
COc1cccc(NC(=O)N2CCN3C(=O)N(C)C[C@H]3C2)c1	none
CC1(C)[C@H](Cc2cc(COc3ccccc3)on2)C[C@@H]1NC(=O)Cc1ccccc1	none
CCOCCCNC(=O)CCc1nc(C2CCCN2C(=O)c2ccccc2)no1 (configuration not stated)	none
O=C(Nc1ccc2c(c1)OCCO2)N1CCC(Cc2nc(-c3cccnc3)n[nH]2)C1 (configuration not stated)	Pf Dd2 inh 3.55µM
CC(C)(C)OC(=O)N1CCC(c2c(C(=O)NCCc3ccsc3)cnn2-c2ccccc2Cl)CC1	none
CCC1=C(C(=O)OC)C(c2ccccc2C)N2C(CC(=O)NCC3CC3)=CSC2=N1 (configuration not stated)	none
COc1ccc2cc(C(=O)N3CCC4(CC3)CC(c3nc(C)no3)N(C)C4)[nH]c2c1 (configuration not stated)	none
CCOc1cc2c(cc1OCC)C(CC(=O)OC)N(C(=O)Nc1cc(C)cc(C)c1)CC2 (configuration not stated)	none
COc1ccc(-n2cccn2)c(CN2CC[C@H](CO)[C@H](O)C2)c1	none
COCCCN1CCc2c(n(Cc3ccccc3)n(-c3ccccc3)c2=O)C1	Pf Dd2 inh 11µM
CCOC(=O)c1ccc(N2C(=O)c3n[nH]c(-c4cccs4)c3C2c2ccc(CC)cc2)cc1 (configuration not stated)	Pf Dd2 inh 10µM
Cc1nc2n(c1C(=O)Nc1cc(-c3ccc(F)cc3)[nH]n1)CCC(Nc1ccc(F)cc1)C2 (configuration not stated)	Pf Dd2 inh 8.9µM
COc1ccc(-c2cn3c(n2)sc2cc(C(=O)Nc4cccc(SC)c4)ccc23)cc1	none
O=C(NCc1ccco1)C1COC2(CCN(C(=O)c3cccs3)CC2)N1C(=O)c1ccccc1 (configuration not stated)	none
CC(C)(C)C1CCc2c(sc(NC(=O)c3ccco3)c2C(=O)Nc2ccccc2Cl)C1 (configuration not stated)	none
CCOc1ccc(-c2cn3c(n2)sc2cc(C(=O)N4CCCC(C)C4)ccc23)cc1 (configuration not stated)	Pf Dd2 inh 7.08µM
Cc1cnn(CCC(=O)N2C[C@@H](CO)[C@H](c3ccncc3)C2)c1	none
CN(c1ncnc2c1c(-c1ccccc1)cn2-c1ccc(F)cc1)C1CCCCC1	none
COC(=O)c1c(NC(=O)c2c(OC)cccc2OC)sc2c1CCCC2	none
CC(=O)N1CCC(N2C[C@H](O)C[C@H]2c2nc(CS(=O)(=O)c3ccc(C)cc3)no2)CC1	none
CC(C)(C)c1ccc(C(=O)Nc2c(C(=O)c3ccc(F)cc3)oc3ccccc23)cc1	Pf Dd2 inh 8.91µM
O=C(NCc1cccc(Cl)c1)c1noc(-c2ccc(F)cc2)n1	none
CN(C)CCCC(=O)N1CCC2(CC1)CC(N[S+](C)(=O)[O-])c1ccccc12 (configuration not stated)	none
O=C(Nc1cc(Cl)cc(Cl)c1)c1ccc(F)c(S(=O)(=O)N2CCCC2)c1	none
CCn1ncc(N2CCC(NC(=O)C(C)(C)CC)CC2)cc1=O	none
C[S+](=O)([O-])N1CCC2(CC1)CN(C(=O)Cc1ccc(O)cc1)Cc1ccccc1O2	none
Cc1cc(Cl)ccc1S(=O)(=O)N1CCN(C2CCN(CCC(C)C)C2=O)CC1 (configuration not stated)	none
Cc1cnc(C(=O)NC2C[C@H]3CC[C@@H](C2)N3C(=O)C2CC2)cn1 (some centres not stated)	none
CCOC(=O)N1CCN(C2CCCN(Cc3cc(C)ccc3-n3cccn3)C2)CC1 (configuration not stated)	Pf Dd2 inh 10µM
COc1ccc(Cl)cc1NC(=O)CC1CCCCN(C)C1=O (configuration not stated)	none
Cc1cccnc1CN(Cc1ccccc1)C(=O)C1NCCc2[nH]cnc21 (configuration not stated)	none
O=C(Nc1ccc([C@H]2OCC(=O)N(C3CCOCC3)[C@@H]2CO)cc1)c1ccc(C(F)(F)F)cc1	none
CCN1CCN(c2cc(C)c3cc(NC(=O)/C=C/c4ccc(C)cc4)ccc3n2)CC1	Pf Dd2 inh 1.12µM
O=C1CO[C@H]2CCN(Cc3nccs3)CC[C@@H]2N1Cc1ccccc1	none
COc1cc(F)ccc1-c1cc(C(=O)NCc2cccnc2)c2c(c1)ncn2C	none
CCNC(=O)O[C@@H]1CC[C@]2(C)C(CC[C@@H](O)[C@H]2CC(=O)NCc2ccc(F)cc2)[C@]1(C)CO (some centres not stated)	none
NC(=O)NCc1cn(C2CCN(Cc3ccc4occc4c3)CC2)nn1	none
O=C(Cc1cccc(Cl)c1)N1CCc2nc(-c3ccc(Cl)cc3)nc(-c3ccccc3)c2C1	none
CC(C)c1nncn1C1CCN(S(=O)(=O)c2ccc(C(F)(F)F)cc2)CC1	none
Cc1cccc(S(=O)(=O)c2cn(Cc3ccc(F)cc3)c3cc(N4CCOCC4)c(F)cc3c2=O)c1	Pf Dd2 inh 6.3µM
COCCN1Cc2ccc(Nc3cccnc3)nc2C(C)(C(=O)Nc2cccc(F)c2)C1 (configuration not stated)	Pf Dd2 inh 8.9µM
COCc1nn(CC(=O)NC(C)Cc2cc(C)[nH]n2)c(=O)n1-c1ccccc1 (configuration not stated)	none
Cc1cc(C)n(CCC(=O)NCC2CCN(c3cc(-c4ccccc4)[nH]n3)CC2)n1	Pf Dd2 inh 11µM
CCOC(=O)CCCOc1cccn2c(=O)c(-c3cc(C)n(-c4ccccc4C)n3)c(C)nc12	none
Cc1ccc(NC(=O)CN2C(=O)C3(SCC(=O)N3c3ccc(F)c(F)c3)c3ccccc32)c(C)c1 (configuration not stated)	Pf Dd2 inh 14µM
Cc1ccsc1CN1CCc2nc(N3CCOCC3)[nH]c(=O)c2CC1	none
Cc1ccc(C)c(NS(=O)(=O)c2ccc3c4c(cccc24)C(=O)N3)c1	none
Cc1ccc2c(c1)nc1n2[C@@H](CNS(C)(=O)=O)COC1	none
C1CC(Cc2noc(C3CCOCC3)n2)CN1 (configuration not stated)	none
CCN1CCC2(CCC1=O)CN(Cc1cc(C#N)n(CC)c1)CCN2C (configuration not stated)	none
COCCNc1nc2c(S(=O)(=O)c3ccccc3)nnn2c2ccc(Cl)cc12	none
